# Experimental data as given in PubChem BioAssay.
# Active and inactive are the calls of the source.
# How the values were obtained:
# [1] = system: PRMT1 (protein arginine N-methyltransferase 1); test: small molecules binding arginine methyltransferase PRMT1 – biochemical, small-molecule microarray, 635 nm fluorescence, primary screen (AID 1088); conditions: higher = more signal;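 also: binding of Prmt1 protein to compounds spotted on small-molecule microarray slides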
# [2] = growth effects on S. cerevisiae YJM789 – YJM789 clinical isolate, OD600, 24 h, basal, primary screen (AID 1089); conditions: higher = more signal, called active from +8 up or from −8 down;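 also: growth of clinical yeast isolate S. cerevisiae YJM 789 seeded 1000 cells per well; test concentration not given here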
# [3] = S. pombe growth modifiers, basal conditions – strain 972, OD600, 24 h, no modulator, primary screen (AID 1090);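 also: basal condition with compound alone and no growth modifier present; test concentration not given here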; conditions: S. pombe 972 growth, higher = more signal, called active from +8 up or from −8 down
# [4] = budding yeast growth modifiers under rapamycin – strain BY4716, OD600, 96 h, primary screen (AID 1091); also: test concentration not given here; conditions: S. cerevisiae BY4716 + rapamycin, higher = more signal, called active from +8 up or from −8 down
# [5] = biological target: Torsin-1A-interacting protein 2 (Homo sapiens) (UniProt Q8NFQ8); test: small molecules binding lysate-expressed LULL1 – cell lysate, human LULL1 lysate, 635/667 nm fluorescence, primary screen (AID 1092); conditions: small-molecule microarray, hLULL1 lysate binding, 635 nm fluorescence; higher = more signal;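 also: probe is lysate of COS7 cells overexpressing human LULL1; score merges per-feature 667 nm fluorescence with signal-to-noise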
# Torsin-1A-interacting protein 2 (Homo sapiens), sequence (Q8NFQ8 whole entry, looked up): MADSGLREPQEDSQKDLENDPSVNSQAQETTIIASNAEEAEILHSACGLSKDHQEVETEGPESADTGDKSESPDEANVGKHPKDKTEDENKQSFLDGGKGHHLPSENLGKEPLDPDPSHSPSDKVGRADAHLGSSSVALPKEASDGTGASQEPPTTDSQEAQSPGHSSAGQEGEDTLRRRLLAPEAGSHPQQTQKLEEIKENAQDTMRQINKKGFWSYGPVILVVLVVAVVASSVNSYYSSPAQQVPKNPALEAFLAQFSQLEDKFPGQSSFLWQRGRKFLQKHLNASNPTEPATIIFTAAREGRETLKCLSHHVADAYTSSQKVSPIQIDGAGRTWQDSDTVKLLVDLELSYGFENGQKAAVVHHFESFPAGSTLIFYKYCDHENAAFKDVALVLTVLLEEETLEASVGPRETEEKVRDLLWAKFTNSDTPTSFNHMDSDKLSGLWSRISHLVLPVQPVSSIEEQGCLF
# [6] = optical density change of DRC41 E. coli – strain DRC41, OD650, 24 h, E. coli filamentation project, primary screen (AID 1093);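 also: MC1000 strain lacking acrAB efflux and sulA so SOS filamentation is blocked; test concentration not given here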; conditions: E. coli DRC41 growth, higher = more signal, called active from +8 up or from −8 down
# [7] = probe aLefty2 binding to arrayed compounds – biochemical, biotinylated probe, 635/667 nm fluorescence, primary screen (AID 1094); conditions: small-molecule microarray, higher = more signal;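 also: score merges spot fluorescence near 667 nm with spot signal-to-noise ratio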
# [8] = system: Noggin (protein binding on small-molecule microarray); test: small molecules binding Noggin protein – biochemical, 635/667 nm fluorescence, primary screen (AID 1095); conditions: 635 nm fluorescence, higher = more signal;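 also: score merges 667 nm feature fluorescence with signal to noise over triplicate slides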
# [9] = biological target: Neurogenic locus notch homolog protein 3 (Homo sapiens) (UniProt Q9UM47); test: small molecules binding NOTCH3 protein – biochemical, 635/667 nm fluorescence, primary screen (AID 1096); conditions: small-molecule microarray, 635 nm fluorescence, higher = more signal
# Neurogenic locus notch homolog protein 3 (Homo sapiens), sequence (Q9UM47 whole entry, looked up): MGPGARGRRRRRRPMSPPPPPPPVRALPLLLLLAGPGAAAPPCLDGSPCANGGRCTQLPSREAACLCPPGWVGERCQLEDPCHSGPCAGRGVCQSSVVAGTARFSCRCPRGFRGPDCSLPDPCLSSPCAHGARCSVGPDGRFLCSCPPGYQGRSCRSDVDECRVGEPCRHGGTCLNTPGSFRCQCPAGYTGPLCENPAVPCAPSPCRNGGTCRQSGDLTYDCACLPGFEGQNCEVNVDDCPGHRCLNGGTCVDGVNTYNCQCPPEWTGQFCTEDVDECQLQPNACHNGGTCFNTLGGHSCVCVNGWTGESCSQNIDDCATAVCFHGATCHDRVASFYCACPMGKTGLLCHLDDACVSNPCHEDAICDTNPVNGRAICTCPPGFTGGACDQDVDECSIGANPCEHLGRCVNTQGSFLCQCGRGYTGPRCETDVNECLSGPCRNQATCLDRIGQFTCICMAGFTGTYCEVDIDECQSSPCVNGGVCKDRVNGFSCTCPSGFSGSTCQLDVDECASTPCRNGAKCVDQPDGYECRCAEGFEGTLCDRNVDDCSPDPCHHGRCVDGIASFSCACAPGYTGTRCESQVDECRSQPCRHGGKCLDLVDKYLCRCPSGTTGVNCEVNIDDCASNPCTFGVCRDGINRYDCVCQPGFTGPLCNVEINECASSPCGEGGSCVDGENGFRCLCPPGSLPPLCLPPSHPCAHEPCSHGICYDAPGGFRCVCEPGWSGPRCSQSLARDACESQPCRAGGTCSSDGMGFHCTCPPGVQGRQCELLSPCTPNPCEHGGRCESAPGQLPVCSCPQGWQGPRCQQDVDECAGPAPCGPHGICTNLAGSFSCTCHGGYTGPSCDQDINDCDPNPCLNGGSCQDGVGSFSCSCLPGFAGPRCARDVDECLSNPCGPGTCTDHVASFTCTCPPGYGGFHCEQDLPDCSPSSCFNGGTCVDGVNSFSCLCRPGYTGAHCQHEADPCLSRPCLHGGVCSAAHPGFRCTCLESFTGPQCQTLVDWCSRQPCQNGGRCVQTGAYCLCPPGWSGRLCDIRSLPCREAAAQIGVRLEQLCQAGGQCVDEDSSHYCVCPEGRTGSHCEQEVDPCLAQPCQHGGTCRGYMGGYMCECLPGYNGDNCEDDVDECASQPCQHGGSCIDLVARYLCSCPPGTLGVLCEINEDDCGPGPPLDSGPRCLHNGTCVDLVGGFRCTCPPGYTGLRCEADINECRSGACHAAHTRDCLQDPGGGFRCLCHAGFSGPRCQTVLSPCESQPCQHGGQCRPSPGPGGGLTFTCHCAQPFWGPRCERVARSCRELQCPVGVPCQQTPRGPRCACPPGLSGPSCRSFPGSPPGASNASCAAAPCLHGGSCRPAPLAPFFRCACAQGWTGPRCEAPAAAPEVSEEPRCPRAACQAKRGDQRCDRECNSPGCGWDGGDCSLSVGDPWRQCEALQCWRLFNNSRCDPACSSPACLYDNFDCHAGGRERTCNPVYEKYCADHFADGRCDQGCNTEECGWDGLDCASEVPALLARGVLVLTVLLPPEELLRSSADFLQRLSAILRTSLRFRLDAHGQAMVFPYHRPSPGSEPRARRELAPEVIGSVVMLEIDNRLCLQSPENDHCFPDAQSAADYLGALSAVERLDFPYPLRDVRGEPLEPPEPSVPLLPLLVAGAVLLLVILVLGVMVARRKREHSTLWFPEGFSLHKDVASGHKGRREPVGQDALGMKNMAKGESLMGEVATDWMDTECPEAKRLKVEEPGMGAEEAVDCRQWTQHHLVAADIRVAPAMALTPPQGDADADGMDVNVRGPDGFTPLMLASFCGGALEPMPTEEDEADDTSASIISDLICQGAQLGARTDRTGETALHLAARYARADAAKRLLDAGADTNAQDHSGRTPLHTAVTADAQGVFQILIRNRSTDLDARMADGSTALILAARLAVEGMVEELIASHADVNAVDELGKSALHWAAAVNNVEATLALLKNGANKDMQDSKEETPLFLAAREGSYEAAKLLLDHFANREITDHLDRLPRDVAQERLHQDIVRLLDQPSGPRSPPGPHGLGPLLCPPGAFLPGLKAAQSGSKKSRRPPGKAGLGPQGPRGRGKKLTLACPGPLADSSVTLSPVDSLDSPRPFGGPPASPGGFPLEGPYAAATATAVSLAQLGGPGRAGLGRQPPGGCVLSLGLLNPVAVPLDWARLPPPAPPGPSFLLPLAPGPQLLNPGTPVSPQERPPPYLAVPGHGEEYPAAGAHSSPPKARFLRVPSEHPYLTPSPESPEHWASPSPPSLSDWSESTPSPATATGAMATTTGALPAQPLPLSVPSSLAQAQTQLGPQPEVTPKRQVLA
# [10] = probe aEGFR binding to arrayed compounds – biochemical, biotinylated probe, 635/667 nm fluorescence, primary screen (AID 1097); conditions: small-molecule microarray, higher = more signal;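 also: probe is a biotinylated anti-EGFR antibody binding compounds printed on slides; score combines fluorescence near 667 nm and signal to noise of each spot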
# [11] = system: Plasmodium falciparum Sir2 (PF13_0152, Sir2A); test: Plasmodium falciparum Sir2A binding compounds – biochemical, small-molecule microarray, 635 nm fluorescence, primary screen (AID 1098); conditions: fluorescence 635 nm, higher = more signal;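 also: score merges spot fluorescence intensity with its signal-to-noise ratio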
# [12] = probe aDKK1 binding to arrayed compounds – biochemical, biotinylated probe, 635/667 nm fluorescence, primary screen (AID 1099); conditions: small-molecule microarray, higher = more signal;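 also: score merges 667nm spot fluorescence with signal to noise across triplicate slides; reference of the scale not given here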
# [13] = probe aCHRDL2 binding to arrayed compounds – biochemical, biotinylated probe, 635/667 nm fluorescence, primary screen (AID 1100); conditions: small-molecule microarray, higher = more signal
# [14] = change in splice reporter luminescence, either direction, cell-based, HEK293, spliceosome inhibition project, primary screen (AID 1101); conditions: HEK293 splicing luciferase reporter, 24 h, higher = more signal, called active from +8 up or from −8 down;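 also: HEK293 cells carrying a splicing-competent luciferase reporter gene; test concentration not given here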
# [15] = biological target: Fibroblast growth factor 10 (Homo sapiens) (UniProt O15520); test: compounds binding fibroblast growth factor 10 – biochemical, small-molecule microarray, 635 nm fluorescence, primary screen (AID 1102); conditions: FGF10 binding, fluorescence 635 nm, higher = more signal
# Fibroblast growth factor 10 (Homo sapiens), sequence (O15520 whole entry, looked up): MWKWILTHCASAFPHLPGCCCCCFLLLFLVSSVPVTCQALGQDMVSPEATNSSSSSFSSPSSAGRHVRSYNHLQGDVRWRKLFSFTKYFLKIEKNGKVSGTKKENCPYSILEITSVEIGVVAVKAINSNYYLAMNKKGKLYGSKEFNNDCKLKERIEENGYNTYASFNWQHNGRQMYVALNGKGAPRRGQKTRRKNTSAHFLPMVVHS
# [16] = system: glycogen synthase kinase-3 (GSK3A per assay name; protocol says GSK3B); test: compounds binding glycogen synthase kinase-3 – biochemical, small-molecule microarray, 635 nm fluorescence, GSK3A, primary screen (AID 1103); conditions: fluorescence 635 nm, higher = more signal; also: the record names both GSK3A and GSK3B
# [17] = biological target: Epidermal growth factor receptor (Homo sapiens) (UniProt P00533); test: compounds binding epidermal growth factor receptor – biochemical, small-molecule microarray, 635 nm fluorescence, primary screen (AID 1104); conditions: EGFR binding, higher = more signal;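 also: score merges 667 nm emission intensity with spot signal to noise over triplicate slides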
# Epidermal growth factor receptor (Homo sapiens), sequence (P00533 whole entry, looked up): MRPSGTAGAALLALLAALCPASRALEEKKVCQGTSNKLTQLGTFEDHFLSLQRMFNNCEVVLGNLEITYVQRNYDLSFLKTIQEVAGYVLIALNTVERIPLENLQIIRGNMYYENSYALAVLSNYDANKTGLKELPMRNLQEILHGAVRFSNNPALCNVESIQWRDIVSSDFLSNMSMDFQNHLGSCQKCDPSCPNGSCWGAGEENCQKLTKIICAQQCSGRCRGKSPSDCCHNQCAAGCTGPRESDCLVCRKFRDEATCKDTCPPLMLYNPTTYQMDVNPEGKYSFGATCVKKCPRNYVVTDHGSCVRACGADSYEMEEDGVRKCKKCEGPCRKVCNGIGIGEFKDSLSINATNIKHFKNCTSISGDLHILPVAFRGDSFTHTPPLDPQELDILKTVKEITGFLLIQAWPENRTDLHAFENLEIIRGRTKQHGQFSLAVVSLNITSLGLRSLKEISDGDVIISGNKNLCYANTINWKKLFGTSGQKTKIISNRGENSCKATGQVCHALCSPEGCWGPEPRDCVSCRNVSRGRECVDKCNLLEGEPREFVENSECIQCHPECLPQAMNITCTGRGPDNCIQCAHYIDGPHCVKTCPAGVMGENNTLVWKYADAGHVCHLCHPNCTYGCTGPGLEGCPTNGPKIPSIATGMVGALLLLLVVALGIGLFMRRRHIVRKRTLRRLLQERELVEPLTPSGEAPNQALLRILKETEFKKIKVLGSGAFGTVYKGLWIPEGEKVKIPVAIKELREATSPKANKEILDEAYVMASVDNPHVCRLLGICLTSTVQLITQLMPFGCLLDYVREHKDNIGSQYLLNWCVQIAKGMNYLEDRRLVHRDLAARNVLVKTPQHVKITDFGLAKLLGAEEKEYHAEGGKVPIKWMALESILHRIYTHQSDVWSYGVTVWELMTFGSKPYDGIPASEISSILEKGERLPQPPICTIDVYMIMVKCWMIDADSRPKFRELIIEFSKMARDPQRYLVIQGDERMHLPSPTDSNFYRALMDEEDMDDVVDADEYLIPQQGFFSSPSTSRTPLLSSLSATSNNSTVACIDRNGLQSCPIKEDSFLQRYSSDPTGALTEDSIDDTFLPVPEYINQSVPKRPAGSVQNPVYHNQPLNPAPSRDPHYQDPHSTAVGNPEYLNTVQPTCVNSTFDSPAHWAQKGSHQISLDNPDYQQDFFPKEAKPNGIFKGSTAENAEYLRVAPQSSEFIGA
# [18] = biological target: Follistatin-related protein 3 (Homo sapiens) (UniProt O95633); test: compounds binding follistatin-related protein 3 – biochemical, small-molecule microarray, 635 nm fluorescence, primary screen (AID 1105); conditions: FSTL3 binding, higher = more signal;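 also: score merges emission near 667 nm and signal to noise per printed spot across three slides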
# Follistatin-related protein 3 (Homo sapiens), sequence (O95633 whole entry, looked up): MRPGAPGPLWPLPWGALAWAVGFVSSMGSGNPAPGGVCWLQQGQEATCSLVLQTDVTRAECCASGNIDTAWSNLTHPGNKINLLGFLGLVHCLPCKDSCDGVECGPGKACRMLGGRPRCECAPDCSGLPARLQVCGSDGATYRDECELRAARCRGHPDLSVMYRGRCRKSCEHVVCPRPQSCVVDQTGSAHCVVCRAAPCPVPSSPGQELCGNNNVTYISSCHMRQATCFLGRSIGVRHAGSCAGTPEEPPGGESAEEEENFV
# [19] = biological target: Dickkopf-related protein 1 (Homo sapiens) (UniProt O94907); test: small molecules binding DKK1 protein – biochemical, small-molecule microarray, 635 nm fluorescence scan, primary screen (AID 1106); conditions: higher = more signal;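 also: score merges emission near 667 nm with signal to noise over three replicate slides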
# Dickkopf-related protein 1 (Homo sapiens), sequence (O94907 whole entry, looked up): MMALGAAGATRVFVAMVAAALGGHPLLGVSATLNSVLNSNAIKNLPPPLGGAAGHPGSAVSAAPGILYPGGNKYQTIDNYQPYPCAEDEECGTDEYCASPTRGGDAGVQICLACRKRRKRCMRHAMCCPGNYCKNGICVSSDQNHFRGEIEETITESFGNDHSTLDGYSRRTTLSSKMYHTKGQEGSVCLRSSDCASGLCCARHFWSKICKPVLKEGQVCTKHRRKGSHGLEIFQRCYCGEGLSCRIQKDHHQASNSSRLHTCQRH
# [20] = system: Inhibin beta A chain (activin A); test: small molecules binding activin A – biochemical, small-molecule microarray, 635 nm fluorescence scan, primary screen (AID 1107); conditions: INHBA, higher = more signal;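 also: mouse activin A protein probed at 4.33 µg/mL on printed slides; score merges bound-protein fluorescence near 667 nm with spot signal-to-noise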
smiles,measurement,setting,value
CC(C)=CCCC(C)=CC(O)C1C=CC2C(=O)NC(=O)C2N1Nc1ccc(Cl)cc1Cl (stereo not given),composite z-score,[1],0.258
same,z-score,[2],-0.835 (inactive)
same,z-score,[3],-4.51 (inactive)
same,z-score,[4],0.279 (inactive)
same,composite z-score,[5],2.31
same,z-score,[6],-2.06 (inactive)
same,composite z-score,[7],0.17
same,composite z-score,[8],-0.218
same,composite z-score,[9],0.845
same,composite z-score,[10],-0.0904
same,composite z-score,[11],0.44
same,composite z-score,[12],0.34
same,composite z-score,[13],0.992
same,z-score,[14],1.22 (inactive)
same,composite z-score,[15],0.499
same,composite z-score,[16],0.0742
same,composite z-score,[17],0.542
same,composite z-score,[18],1.1
same,composite z-score,[19],0.153
same,composite z-score,[20],1.44
NCCCCCCNC(=O)[C@@H]1C[C@@H]2C(=O)N3CCC[C@H]3C(=O)N2[C@@H]1c1cccc(OCCO)c1,composite z-score,[1],1.06
same,z-score,[2],-1.18 (inactive)
same,z-score,[3],-0.822 (inactive)
same,z-score,[4],-0.651 (inactive)
same,composite z-score,[5],1.74
same,z-score,[6],0.974 (inactive)
same,composite z-score,[7],0.0686
same,composite z-score,[8],1.1
same,composite z-score,[9],0.73
same,composite z-score,[10],0.0713
same,composite z-score,[11],1.23
same,composite z-score,[12],0.0549
same,composite z-score,[13],0.798
same,z-score,[14],-1.42 (inactive)
same,composite z-score,[15],0.752
same,composite z-score,[16],0.851
same,composite z-score,[17],0.405
same,composite z-score,[18],1.04
same,composite z-score,[19],1.2
same,composite z-score,[20],1.01
COc1ccc([Si](C)(C)[C@@H]2[C@@H](CC(=O)N3Cc4ccccc4C[C@H]3CO)O[C@]3(C(=O)N(Cc4ccc(N5CCOC5=O)cc4)c4ccccc43)[C@H]2C)cc1,composite z-score,[1],1.57
same,z-score,[2],-0.631 (inactive)
same,z-score,[3],0.693 (inactive)
same,z-score,[4],3.78 (inactive)
same,composite z-score,[5],1.56
same,z-score,[6],1.36 (inactive)
same,composite z-score,[7],-0.133
same,composite z-score,[8],1.55
same,composite z-score,[9],1.13
same,composite z-score,[10],-0.0947
same,composite z-score,[11],1.09
same,composite z-score,[12],-0.115
same,composite z-score,[13],-0.271
same,z-score,[14],-1.36 (inactive)
same,composite z-score,[15],0.723
same,composite z-score,[16],0.969
same,composite z-score,[17],0.916
same,composite z-score,[18],1.24
same,composite z-score,[19],0.945
same,composite z-score,[20],1.03
C[C@@H]1ON(c2ccc(I)cc2)[C@H](c2cccc(NC(=O)OCC3c4ccccc4-c4ccccc43)c2)[C@H]1C(=O)N1C(=O)OC[C@H]1Cc1ccccc1,composite z-score,[1],0.908
same,z-score,[2],0.882 (inactive)
same,z-score,[3],0.534 (inactive)
same,z-score,[4],1.33 (inactive)
same,composite z-score,[5],0.77
same,z-score,[6],1.28 (inactive)
same,composite z-score,[7],0.437
same,composite z-score,[8],0.493
same,composite z-score,[9],0.893
same,composite z-score,[10],0.0773
same,composite z-score,[11],0.683
same,composite z-score,[12],1.04
same,composite z-score,[13],-0.387
same,z-score,[14],-0.271 (inactive)
same,composite z-score,[15],0.252
same,composite z-score,[16],0.529
same,composite z-score,[17],0.325
same,composite z-score,[18],0.951
same,composite z-score,[19],1.05
same,composite z-score,[20],0.529
COc1ccc([Si](C)(C)[C@@H]2[C@@H](CC(=O)N(CCO)Cc3ccccc3)O[C@]3(C(=O)N(Cc4ccc(N5C(=O)c6cccc7cccc5c67)cc4)c4ccccc43)[C@H]2C)cc1,composite z-score,[1],1.57
same,z-score,[2],0.655 (inactive)
same,z-score,[3],0.27 (inactive)
same,z-score,[4],3.51 (inactive)
same,composite z-score,[5],1.63
same,z-score,[6],0.309 (inactive)
same,composite z-score,[7],-0.0785
same,composite z-score,[8],0.77
same,composite z-score,[9],0.223
same,composite z-score,[10],-0.116
same,composite z-score,[11],1.17
same,composite z-score,[12],-0.0669
same,composite z-score,[13],0.0161
same,z-score,[14],-1.33 (inactive)
same,composite z-score,[15],0.404
same,composite z-score,[16],0.01
same,composite z-score,[17],0.317
same,composite z-score,[18],0.12
same,composite z-score,[19],0.283
same,composite z-score,[20],0.516
CCCCCC1=C2CNC(Cc3ccccc3)(C(=O)OC)C=C2C(C)C1=O (stereo not given),composite z-score,[1],-0.488
same,z-score,[2],0.194 (inactive)
same,z-score,[3],-0.331 (inactive)
same,z-score,[4],1.2 (inactive)
same,composite z-score,[5],2.5
same,z-score,[6],-0.791 (inactive)
same,composite z-score,[7],0.226
same,composite z-score,[8],-1.49
same,composite z-score,[9],-0.638
same,composite z-score,[10],-0.0632
same,composite z-score,[11],0.0442
same,composite z-score,[12],0.926
same,composite z-score,[13],1.37
same,z-score,[14],73.6 (active)
same,composite z-score,[15],-0.0286
same,composite z-score,[16],-1.16
same,composite z-score,[17],-0.779
same,composite z-score,[18],-0.733
same,composite z-score,[19],-1.84
same,composite z-score,[20],1.47
COC(=O)[C@@]1(Cc2ccc(F)cc2)[C@H]2c3cc(C(=O)N4CCCC4)n(Cc4cc(F)cc5c4OCOC5)c3C[C@H]2CN1C(=O)c1ccccc1,composite z-score,[1],0.272
same,z-score,[2],0.494 (inactive)
same,z-score,[3],1.57 (inactive)
same,z-score,[4],3.33 (inactive)
same,composite z-score,[5],0.423
same,z-score,[6],-0.0269 (inactive)
same,composite z-score,[7],0.299
same,composite z-score,[8],0.739
same,composite z-score,[9],1.12
same,composite z-score,[10],0.36
same,composite z-score,[11],0.672
same,composite z-score,[12],1.14
same,composite z-score,[13],1.06
same,z-score,[14],-0.844 (inactive)
same,composite z-score,[15],0.762
same,composite z-score,[16],-0.0785
same,composite z-score,[17],0.0228
same,composite z-score,[18],1.3
same,composite z-score,[19],-0.334
same,composite z-score,[20],0.888
COc1ccc([Si](C)(C)[C@H]2[C@H](CC(=O)N3Cc4ccccc4C[C@H]3CO)O[C@@]3(C(=O)N(c4ccccc4)c4ccccc43)[C@@H]2C)cc1,composite z-score,[1],1.53
same,z-score,[2],-2.39 (inactive)
same,z-score,[3],-1.61 (inactive)
same,z-score,[4],-0.776 (inactive)
same,composite z-score,[5],1.47
same,z-score,[6],1.65 (inactive)
same,composite z-score,[7],-0.0088
same,composite z-score,[8],1.85
same,composite z-score,[9],1.09
same,composite z-score,[10],0.0059
same,composite z-score,[11],1.64
same,composite z-score,[12],-0.179
same,composite z-score,[13],-0.339
same,z-score,[14],-0.691 (inactive)
same,composite z-score,[15],1.11
same,composite z-score,[16],1.27
same,composite z-score,[17],1.13
same,composite z-score,[18],1.45
same,composite z-score,[19],0.75
same,composite z-score,[20],1.47
COC(=O)[C@H](Cc1ccc(O)cc1)N[C@@H](/C=C/C1CC1)[C@H](O)Cc1ccccc1,composite z-score,[1],0.308
same,z-score,[2],0.687 (inactive)
same,z-score,[3],-0.813 (inactive)
same,z-score,[4],0.0393 (inactive)
same,composite z-score,[5],-0.243
same,z-score,[6],-0.732 (inactive)
same,composite z-score,[7],-0.251
same,composite z-score,[8],-0.0001
same,composite z-score,[9],-0.0155
same,composite z-score,[10],-0.0828
same,composite z-score,[11],-0.61
same,composite z-score,[12],-0.29
same,composite z-score,[13],-0.33
same,z-score,[14],1.29 (inactive)
same,composite z-score,[15],0.357
same,composite z-score,[16],-0.444
same,composite z-score,[17],-0.074
same,composite z-score,[18],-0.119
same,composite z-score,[19],0.14
same,composite z-score,[20],-0.322
O=C1C2C=CC(C(O)c3c(F)cccc3Cl)N(Nc3ccc([N+](=O)[O-])cc3)C2C(=O)N1c1ccccc1 (stereo not given),composite z-score,[1],1.55
same,z-score,[2],-1.01 (inactive)
same,z-score,[3],1.35 (inactive)
same,z-score,[4],4.59 (inactive)
same,composite z-score,[5],3.54
same,z-score,[6],0.636 (inactive)
same,composite z-score,[7],0.13
same,composite z-score,[8],0.432
same,composite z-score,[9],1.09
same,composite z-score,[10],-0.0021
same,composite z-score,[11],0.77
same,composite z-score,[12],-0.124
same,composite z-score,[13],-0.0918
same,z-score,[14],-0.108 (inactive)
same,composite z-score,[15],1.2
same,composite z-score,[16],1.27
same,composite z-score,[17],0.518
same,composite z-score,[18],1.45
same,composite z-score,[19],0.875
same,composite z-score,[20],0.191
